# Measured values: PubChem BioAssay (NCI)
# This is part of a sample that, as a whole, favours compounds with a hit. Of some 83,000 tested, about 20% had one in any assay.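 Activity criterion: percent growth below 10, measured after cells in 96-well plates were exposed to a single compound concentration for 48 hours.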 Unmarked numbers belong to inactive results. Active and inactive are the calls of the source.
# Legend:
# Assay in all cases: NCI-60 one-dose screen, 48 h (100 = growth as untreated, 0 = no growth, -100 = all killed)
# Conditions in all cases: 10 µM unless noted
# T-47D breast = tested on: T-47D breast
# BT-549 breast = tested on: BT-549 breast
# MDA-MB-435 melanoma = tested on: MDA-MB-435 melanoma
# SW-620 colon = tested on: SW-620 colon
# MCF7 breast = tested on: MCF7 breast
# HCT-116 colon = tested on: HCT-116 colon
# HCC-2998 colon = tested on: HCC-2998 colon
# KM12 colon = tested on: KM12 colon
SMILES,growth (T-47D breast),growth (BT-549 breast),growth (MDA-MB-435 melanoma),growth (SW-620 colon),growth (MCF7 breast),growth (HCT-116 colon),growth (HCC-2998 colon),growth (KM12 colon)
COC(=O)c1sccc1-c1cc(O)c(C(=O)Nc2ccccc2)s1,67.5%,116%,102%,109%,82%,94.6%,109%,87%
NS(=O)(=O)c1ccc(C(=O)NN2C(=O)c3ccccc3C2=O)cc1,98.4%,109%,103%,104%,96.1%,110%,108%,102%
Cc1ccc(C2CC(c3cccc(Nc4ccncc4)c3)=Nc3c(N)nc(N)nc3N2)cc1 (centres undefined),89%,114%,21.7%,30.4%,37.7%,22.3%,62.4%,51.7%
CC(C)(C)CC(C)(C)Nc1c(-c2c(O)c3ccccc3oc2=O)nc2sc3ccccc3n12,15.9%,51.9%,47.9%,21.3%,28.9%,29.6%,52.6%,45.1%
CCCCC#Cc1c(I)n(C2OC(CO[Si](C)(C)C(C)(C)C)C3OC(C)(C)OC32)c(=O)n(C(=O)c2ccccc2)c1=O (centres undefined),-10.1% (active),27.5%,44.8%,-49.2% (active),28.9%,14.7%,-9.34% (active),71.7%
Cc1cc2oc(/C=C/c3ccccc3)cc(=O)c2c(C)c1Cl,87%,101%,95.9%,100%,98%,105%,106%,109%
O=C(CCCCCCCC(=O)N1CCCCC1)N1CCCCC1,117%,96.4%,105%,92.2%,97.1%,94.8%,86.5%,100%
CCSc1ccnc(N)n1,104%,117%,112%,106%,104%,106%,116%,108%
Nc1[nH]nc2nc(-c3ccccc3)n3c4ccccc4nc3c12,90.1%,105%,98.7%,95.8%,92.7%,99.4%,110%,104%
CCN(CC)c1ccc(-c2cc(-c3cc(OC)c(OC)c(OC)c3)nc(N3CCC(O)CC3)c2C#N)cc1,2.08% (active),-1.42% (active),-40.8% (active),9.95% (active),-33.3% (active),-51% (active),-10.5% (active),-26.8% (active)
CC(=O)c1ccc(-n2cc(CN3CCN(c4cc5c(cc4F)c(=O)c(C(=O)O)cn5C4CC4)CC3)nn2)cc1,96.4%,102%,96.3%,90%,72.9%,-9.74% (active),86%,84.9%
N#Cc1c(-c2ccccc2)nc2c(c(-c3ccccc3)nn2-c2ccccc2)c1-c1ccc(N2CCCCC2)cc1,94.5%,104%,99.9%,99.2%,100%,94.2%,107%,103%
Cc1nn(-c2ccc([N+](=O)[O-])cc2)c2ncnc(N/N=C/c3ccccc3O)c12,11.6%,30.6%,26.5%,25.1%,11.9%,18.1%,40.4%,22.3%
CCOC(=O)NCCCC(=O)NCCc1ccccc1,100%,110%,109%,111%,97.8%,97.6%,99.1%,96.6%
N#Cc1ccccc1-c1ccc(CN2C(=O)S/C(=C\c3ccc(Br)cc3)C2=O)cc1,85.3%,95.9%,94.5%,103%,95%,105%,98.9%,98.9%
COc1ccc(-c2cc(-c3cc(OC)ccc3OC)nc(SCC(C)=O)c2C#N)cc1,57.9%,61%,36.1%,92.1%,70.6%,74%,84.5%,60.2%
COc1ccc(C(c2cc(OC)c(OC)c(OC)c2)N2CCCCC2)cc1 (centres undefined),33.6%,49.7%,-21.8% (active),14.5%,23.6%,29.1%,79.6%,30.2%
COCCn1cc(-c2nc(-c3cn(CCOC)c4ncccc34)cs2)c2cc(F)ccc21,-11.9% (active),51.7%,59.1%,90.7%,7.84% (active),61.8%,42.1%,10.6%
COc1ccc(C(=O)C/C(=C\c2ccc(O)c(OC)c2)C(=O)NN)cc1,66.9%,63.7%,9.68% (active),84.1%,47.9%,72.2%,104%,73.2%
CCn1cc(C(=O)N/N=C/c2ccccc2)c(=O)c2cc(F)c(N3CCNC(C)C3)c(F)c21 (centres undefined),63.6%,77.8%,-88.1% (active),-81.1% (active),-84.4% (active),57.6%,-82.9% (active),-89.4% (active)
CCOc1ccc(NC(=O)Nc2ccc(OCC)cc2)cc1,95.7%,113%,109%,116%,94.5%,106%,103%,102%
COc1ccc(-c2cc(C(=O)N3N=C(c4ccc(N)cc4)CC3c3ccc(Cl)cc3)c3ccccc3n2)cc1 (centres undefined),47.4%,8.43% (active),-12.9% (active),29.2%,13.9%,15.6%,21.5%,20.7%
CSc1nc(-c2ccco2)c(C#N)c(=O)n1C,107%,92.6%,102%,97%,98%,100%,1.62% (active),103%
Cc1nc2sc(C(=O)Nc3cccc(Cl)c3C)c(N)c2cc1C(=O)/C=C/c1ccccc1,21.2%,-35.7% (active),-26.3% (active),-21.8% (active),3% (active),-35.6% (active),-83.2% (active),-16.7% (active)
c1ccc2cc(Cn3cc(CSc4nc5ccccc5s4)nn3)ccc2c1,80.8%,96.3%,105%,94.5%,91.7%,96.3%,102%,100%
Oc1ccc(-c2nc3ccc4[nH]ncc4c3c3c2CCCC3)c(F)c1,33%,13.9%,-23.3% (active),8.41% (active),26.8%,4.73% (active),41.4%,20%
CCCCO[C@@H]1C=C2[C@H]3CC(C)(C)C(=O)C[C@]3(C(=O)O[C@@H]3O[C@H](CO[C@@H]4O[C@H](CO)[C@@H](OC5OC(C)C(O)C(O)C5O)[C@H](O)[C@H]4O)[C@@H](O)[C@H](O)[C@H]3O)CC[C@@]2(C)[C@]2(C)CC[C@H]3C(C)(C)C(=O)CC[C@]3(C)[C@@H]12 (some centres undefined),67.4%,57.6%,51.9%,67.5%,55.5%,64.9%,82.7%,75.2%
N#CC1=C(N)Oc2c(sc3c(F)cccc23)C1c1ccc([N+](=O)[O-])cc1 (centres undefined),-3.63% (active),-48.3% (active),-28.7% (active),-33.7% (active),-18.1% (active),-84.8% (active),-40.8% (active),-32.4% (active)
